These results are taken from PubChem BioAssay (NCATS).

The structures appear in SMILES notation. A number with no mark means an inactive call. Inconclusive results are not listed. Calls of active or inactive are those of the source. Unless noted, calls follow the shape of the dose curve; as a rule, active = well fitted curve in the direction sought with a large enough effect; inconclusive = small, poorly fitted or top-dose-only effect, or another doubt; inactive = no such curve, though single readings can be large; an effect the other way counts as inactive or inconclusive.

A short description of experiment [1]: qHTS Assay for Identification of Small Molecule Antagonists for NFkB Signaling Pathway (AID 895; active = well fitted inhibition curve with a large enough effect in the signal ratio, with a control signal flat, not every such curve was filed as active; the % refers to the signal ratio; also: potency is read from the fitted curve at half-maximal effect). An outline of the steps:
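NFkB-bla ME-180 cervical carcinoma cells with beta-lactamase reporter under NFkB response element; compounds added, then TNF alpha at 10 pM final (EC50), 5 h at 37 C. LiveBLAzer substrate 2 h, room temperature; emission 460/530 nm at 405 nm excitation.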

Experiment [2] has as its target Cytochrome P450 2C19 (Homo sapiens) (UniProt P33261). Kind of experiment: qHTS Assay for Inhibitors and Substrates of Cytochrome P450 2C19 (AID 899). Also: nearly all actives have a fitted effect of over 60% in size. Also: potency is read from the fitted curve at half-maximal effect. The gist of the method: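 In 50mM KPO4, the reaction held 5nM enzyme and KM-level (10uM) Luciferin-H EGE; it ran 60 min at 37C after NADPH regeneration and a 10 min compound preincubation. Luminescence values were scaled to 57uM ketoconazole as complete inhibition.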
In general terms: Quantitative high-throughput screening tests each substance at several concentrations.

A short description of experiment [3]: qHTS Assay for Identification of Small Molecule Agonists for Thrombopoietin (TPO) Signaling Pathway (AID 917). Also: % is scaled to controls: 0 for no effect and ±100 for the full control effect. The gist of the method: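 Luminescence from a Glycoprotein IIb promoter–driven luciferase reporter served as read-out in murine Ba/F3 cells carrying the human TPO receptor. Cells, deprived of IL-3 overnight, received compounds with 26 pM TPO and were incubated 24 hrs at 37 C.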

Experiment [4] addresses Muscarinic acetylcholine receptor M1 (Rattus norvegicus) (UniProt P08482). Kind of experiment: qHTS Assay for Antagonists of Acetylcholine Muscarinic M1 Receptor: Kinetic Measurement of Intracellular Calcium Response (AID 943). Also: nearly all actives have a fitted effect of over 75% in size. Also: potency is read from the fitted curve at half-maximal effect. The gist of the method: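 Intracellular calcium flux, recorded with Fluo-4 in a kinetic plate reader, served as signal; the response to carbachol at EC80 (100 nM final) was taken as maximal over minimal fluorescence after a 10 min compound pre-incubation in rat M1-CHO cells.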

Experiment [5] has the same target. Kind of experiment: qHTS Assay for Antagonists of Acetylcholine Muscarinic M1 Receptor: Measurement of IP-One Response (AID 944). Also: nearly all actives have a fitted effect of over 75% in size. Also: potency is read from the fitted curve at half-maximal effect. An outline of the steps:
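Steps: plate transfected CHO-M1 cells overnight; add test compound, 10 min; add carbachol (200 nM, EC80) in stimulation buffer with LiCl; incubate 30 min; add labelled IP1 tracer and anti-IP1 antibody in lysis buffer; read HTRF after 10 min.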

Experiment [6] has as its target Pyruvate kinase (Leishmania mexicana) (UniProt Q27686). Kind of experiment: qHTS Validation Assay for Inhibitors of Leishmania Mexicana Pyruvate Kinase (AID 945).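 Also: 0% = DMSO only neutral control wells.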 The gist of the method: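 The enzyme is a highly purified E451W mutant of LmPYK used at 0.2 nM. It converts 0.5 mM PEP and 0.1 mM ADP over 1 h at room temperature; product ATP is quantified by luciferase luminescence relative to DMSO controls.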

Experiment [7] has as its target Pyruvate kinase PKM (Homo sapiens) (UniProt P14618). Kind of experiment: qHTS Assay for Activators of Human Muscle Pyruvate Kinase (AID 954; active = well fitted curve in the direction sought with a large enough effect, not every such curve was filed as active;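 also: 0% = uninhibited enzyme and -100% = no enzyme or full thiadiazolimine inhibition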). An outline of the steps:
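Human PKM2 activity is measured as ATP generation, detected by luciferase-coupled luminescence. The enzyme (0.1 nM) acts on 0.5 mM PEP and 0.1 mM ADP for 1 h at ambient temperature; data are normalized to uninhibited and full-inhibition wells.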

The nature of experiment [8]: qHTS Assay for Identification of Small Molecule Agonists for Hypoxia Response Element Signaling Pathway (AID 914; active = well fitted activation curve with a large enough effect in the signal ratio, with a control signal flat, not every such curve was filed as active; the % refers to the signal ratio; also: % of control where 0% means no effect). Conditions: ME-180 (cervical carcinoma) HRE-bla reporter, beta-lactamase ratio, CoCl2, 17 h; activation: hits give high values. An outline of the steps: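 Cells were plated overnight, pin-dosed with compound in a titration series, co-stimulated with EC50 CoCl2 and incubated 17 hours at 37 degrees Celsius. CCF4 substrate was then loaded, and AC50 values came from the 460nm/530nm ratio.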

Experiment [9] can be described thus: Confirmation and Secondary Assay for Modulators of Hemoglobin Beta Chain Splicing at IVS2 654 locus (AID 910).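 Also: per-well total GFP intensity by laser scanning cytometry after 2-day treatment; % of control where 0% means no effect.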 An outline of the steps:
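HeLa cells stably carrying EGFP interrupted by mutant beta-globin IVS2-654 intron (CMV-driven) were treated with compound for 2 days at 37C; corrected splicing was scored as total peak GFP intensity per well (488 nm excitation, 500-520 nm emission).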

Experiment [10] in a line: Confirmation and Secondary Assay for Modulators of Hemoglobin Beta Chain Splicing at IVS2 705 locus (AID 930).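 Also: HeLa cells stably expressing the EGFP-705 splicing reporter; GFP fluorescence per well restored by corrected splicing of the IVS2-705 intron in EGFP; series mostly up to about 46 µM; % of control where 0% means no effect.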 The gist of the method:
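Splice-correction reporter: EGFP cDNA split by beta-globin intron 2 bearing the 705 mutation, stably in HeLa. Compound incubation 2 days, 37C; fluorescent objects 5-250 µm summed per well.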

Experiment [11] in a line: Cell Viability - LYMP2-001 (AID 921).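 Also: series mostly up to about 92 µM; cells exposed to compound for 24 h at 37 °C; 0% = DMSO only and full inhibition = tetraoctylammonium bromide control wells; nearly all actives have a fitted effect of over 70% in size.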 An outline of the steps:
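Steps: seed 2500 lymphoblastoid cells/well; 5 hr, 37 C; add compound; 24 hr, 37 C; CellTiter-Glo reagent, 30 min room temperature; read luminescence. Concentration-response modeled by Hill equation for AC50.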

Experiment [12] can be described thus: MultiTox-Fluor Cytotoxicity Assay - LYMP1-001 - Dead Cells (AID 946). An outline of the steps: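 Cytotoxicity as increased dead-cell protease fluorescence (bis-AAF-R110, 485/520 nm), read 60 min after MultiTox-Fluor reagent. Human lymphoblastoid line exposed 16 h; Hill-fitted AC50, with DMSO as 0% and 15 uM tetraoctylammonium bromide as 100%.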
A short description of experiment [13]: MultiTox-Fluor Cytotoxicity Assay - LYMP1-001 - Live Cells (AID 947).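 Also: 0% = DMSO only and full inhibition = tetraoctylammonium bromide control.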
Experiment [14] is described as follows: Cell Viability - LYMP1-002 - Assay at 16 hr (AID 948).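 Also: 0% = DMSO alone and full effect = 92 µM tetraoctylammonium bromide.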 The gist of the method: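 Seed 2500 LYMP1-002 cells per well in complete medium and hold 5 hr at 37 C. Add compound across a concentration series and incubate 16 hr at 37 C. Add CellTiter-Glo, wait 30 min at room temperature, read luminescence.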
A short description of experiment [15]: MultiTox-Fluor Cytotoxicity Assay - LYMP1-002 - Live Cells (AID 955).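 Also: cells exposed to compound for 16 hours; % is scaled to controls: 0 for no effect and ±100 for the full control effect.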 An outline of the steps: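 Cytotoxicity in the human lymphoblastoid line LYMP1-002 is measured as loss of live-cell protease activity after 16 h treatment in complete culture medium. AC50 is derived from Hill-equation fits of qHTS concentration-response data.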
A short description of experiment [16]: MultiTox-Fluor Cytotoxicity Assay - LYMP1-002 - Dead Cells (AID 960). Also: nearly all actives have a fitted effect of over 60% in size. The gist of the method:
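Acute cytotoxicity in a human lymphoblastoid line is scored as rising dead-cell protease signal after 16 hr exposure at 37 C, measured fluorometrically (485/520).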

The nature of experiment [17]: MultiTox-Fluor Cytotoxicity Assay - LYMP1-003 - Dead Cells (AID 961). Also: nearly all actives have a fitted effect of over 70% in size. An outline of the steps:
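Dead-cell protease release, detected as bis-AAF-R110 fluorescence at 485/520 nm, was measured in LYMP1-003 cells after 16 h compound treatment at 37 C. AC50 values came from Hill-modeled qHTS curves normalized to DMSO (0%) and 15 uM tetraoctylammonium bromide (100%).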

Muscarinic acetylcholine receptor M1 (Rattus norvegicus), sequence (P08482 whole entry, looked up): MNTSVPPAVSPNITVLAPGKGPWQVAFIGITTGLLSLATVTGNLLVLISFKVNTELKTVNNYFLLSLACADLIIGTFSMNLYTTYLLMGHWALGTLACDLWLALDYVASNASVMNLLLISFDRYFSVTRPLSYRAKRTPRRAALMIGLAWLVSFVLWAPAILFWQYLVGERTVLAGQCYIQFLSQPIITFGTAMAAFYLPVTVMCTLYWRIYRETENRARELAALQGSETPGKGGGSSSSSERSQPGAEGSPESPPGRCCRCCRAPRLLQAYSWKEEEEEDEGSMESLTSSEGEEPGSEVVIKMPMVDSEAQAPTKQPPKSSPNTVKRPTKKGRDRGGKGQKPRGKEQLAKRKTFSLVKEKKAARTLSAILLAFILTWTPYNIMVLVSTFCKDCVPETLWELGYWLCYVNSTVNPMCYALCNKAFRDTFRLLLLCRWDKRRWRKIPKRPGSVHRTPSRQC
Pyruvate kinase (Leishmania mexicana), sequence (Q27686 2-499 E452W): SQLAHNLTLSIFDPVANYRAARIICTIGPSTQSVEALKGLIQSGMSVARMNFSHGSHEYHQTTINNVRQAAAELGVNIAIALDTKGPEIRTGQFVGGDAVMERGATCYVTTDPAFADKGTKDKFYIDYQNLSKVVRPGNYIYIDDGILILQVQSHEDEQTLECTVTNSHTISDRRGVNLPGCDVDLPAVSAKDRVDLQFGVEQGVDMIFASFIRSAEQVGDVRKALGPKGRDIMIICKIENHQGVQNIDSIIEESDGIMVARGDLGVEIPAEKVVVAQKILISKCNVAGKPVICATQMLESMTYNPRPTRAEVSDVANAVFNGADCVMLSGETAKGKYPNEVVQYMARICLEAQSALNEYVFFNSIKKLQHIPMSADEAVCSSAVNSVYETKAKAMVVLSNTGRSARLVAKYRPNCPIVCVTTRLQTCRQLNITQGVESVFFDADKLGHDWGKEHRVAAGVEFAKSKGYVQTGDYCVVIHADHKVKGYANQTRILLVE
Pyruvate kinase PKM (Homo sapiens), sequence (P14618 whole entry, looked up): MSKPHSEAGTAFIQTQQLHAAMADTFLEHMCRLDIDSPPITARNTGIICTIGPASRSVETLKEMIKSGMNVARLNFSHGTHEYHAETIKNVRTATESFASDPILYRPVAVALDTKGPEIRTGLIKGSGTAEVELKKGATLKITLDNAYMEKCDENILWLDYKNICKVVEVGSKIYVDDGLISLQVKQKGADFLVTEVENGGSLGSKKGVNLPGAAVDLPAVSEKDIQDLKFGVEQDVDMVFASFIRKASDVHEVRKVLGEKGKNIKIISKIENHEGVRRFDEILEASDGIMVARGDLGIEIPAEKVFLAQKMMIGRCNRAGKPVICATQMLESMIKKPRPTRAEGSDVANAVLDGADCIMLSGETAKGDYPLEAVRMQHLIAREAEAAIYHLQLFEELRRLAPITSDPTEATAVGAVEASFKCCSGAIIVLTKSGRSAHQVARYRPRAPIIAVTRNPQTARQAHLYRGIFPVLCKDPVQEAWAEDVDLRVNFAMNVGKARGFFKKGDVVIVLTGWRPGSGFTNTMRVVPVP
Cytochrome P450 2C19 (Homo sapiens), sequence (P33261 whole entry, looked up): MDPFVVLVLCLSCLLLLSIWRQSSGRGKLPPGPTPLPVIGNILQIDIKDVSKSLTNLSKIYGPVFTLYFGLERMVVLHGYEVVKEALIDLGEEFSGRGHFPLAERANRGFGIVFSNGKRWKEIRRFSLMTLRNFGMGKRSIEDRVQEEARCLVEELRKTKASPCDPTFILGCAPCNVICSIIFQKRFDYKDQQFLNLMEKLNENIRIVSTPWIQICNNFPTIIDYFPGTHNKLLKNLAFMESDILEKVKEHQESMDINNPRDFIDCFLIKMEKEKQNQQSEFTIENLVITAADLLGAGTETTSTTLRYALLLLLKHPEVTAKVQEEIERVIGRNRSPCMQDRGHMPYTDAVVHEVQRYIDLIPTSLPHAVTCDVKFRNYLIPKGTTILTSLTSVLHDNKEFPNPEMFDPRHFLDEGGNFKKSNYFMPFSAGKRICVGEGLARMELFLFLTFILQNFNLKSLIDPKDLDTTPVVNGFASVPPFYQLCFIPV

For the compound `NCCS(=O)O`, the Potency entry in [1], in experiment [2], in experiment [3], in experiment [4], in [5] and in experiment [6] was “inactive” throughout. Also, the call in experiment [7] was inactive.
Consider `[Li+]`, for which the Potency entry in experiment [1], in experiment [3], in experiment [5] and in experiment [6] was “inactive” each time. For the same compound, the activation in experiment [8] is 9.95%. In addition, the compound was called inactive in experiment [7].
Consider `O=c1onc2cnc3ccccc3n12`, for which the Potency in experiment [1] is 5.62 µM (active). The Potency result in experiment [2], in experiment [3], in experiment [5] and in experiment [6] was “inactive” in each case. Moreover, the outcome in [7] was inactive.
On to `CCCn1c(=O)c2[nH]c(C3CCCC3)nc2n(CCC)c1=O`, for which the Potency entry in experiment [1], in experiment [2], in [9], in experiment [3], in [5] and in experiment [6] was “inactive” each time. Also, the compound was classed as inactive in [10] and in experiment [7].
With `COc1cc2c(CCNC(C)=O)c[nH]c2cc1O`, the Potency result in [1], in experiment [3], in experiment [4], in experiment [5] and in experiment [6] was “inactive” throughout. In addition, the outcome in [7] was inactive.
On to `Cc1nc2c(OCc3ccccc3)cccn2c1CC#N`, for which the Potency result in experiment [1], in experiment [2], in [3], in [5] and in experiment [6] was “inactive” in each case. For the same compound, the call in experiment [7] was inactive.
Regarding `CC(=O)C(C)=O`, the Potency result in [1], in experiment [2], in experiment [5] and in [6] was “inactive” each time. The compound was classed as inactive in [11], in [12], in [13], in [14], in experiment [7] and in [15]. The outcome in experiment [16] and in [17] was inactive.
Regarding `NC1(C(=O)O)CCCCC1`, the Potency result in [1], in experiment [2], in experiment [3], in [5] and in [6] was “inactive” throughout. For the same compound, the result in experiment [7] was inactive.
Take `CCSC(=N)N`: the Potency entry in experiment [1], in experiment [9], in [3], in experiment [4], in experiment [5] and in experiment [6] was “inactive” each time. Further, the result in [10] and in experiment [7] was inactive.
With `NC(=O)c1ccccc1`, the Potency result in experiment [1], in [2], in experiment [3], in experiment [4], in [5] and in experiment [6] was “inactive” in each case. Further, the result in experiment [11], in [12], in experiment [13], in experiment [14], in [7] and in experiment [15] was inactive. Besides, the call in experiment [17] was inactive.
For the compound `O=C(O)C1=CCCNC1`, the Potency entry in experiment [1], in [9], in experiment [3], in experiment [4], in experiment [5] and in experiment [6] was “inactive” in each case. The outcome in experiment [10] and in experiment [7] was inactive.
On to `CCCCCCN(CCCCCC)C(=O)Cc1c(-c2ccc(F)cc2)[nH]c2ccccc12`, for which the Potency result in [1], in experiment [5] and in [6] was “inactive” in each case. Also, the Potency in experiment [2] was 3.98 µM (active). Besides, in experiment [7], the compound was classed as inactive.
Consider `Cc1ccc2c(c1)C(N1CCN(C)CC1)=Nc1cccnc1N2`, for which the Potency in experiment [1] is 11.2 µM (active); in experiment [4], 0.0355 µM (active); in experiment [5], 0.0794 µM (active). The Potency result in experiment [3] and in experiment [6] was “inactive” each time. Further, the outcome in experiment [7] was inactive.
